Bioassay records (PubChem)
D3 ag: agonists of human D3 dopamine receptor; P35462; D3R DiscoveRx beta-arrestin cells, luminescence, 90 min; max activation, %; 0.58% of 410,000 active; AID 652048; in the data active = max activation above about 30%
Target sequence (P35462 whole entry, looked up): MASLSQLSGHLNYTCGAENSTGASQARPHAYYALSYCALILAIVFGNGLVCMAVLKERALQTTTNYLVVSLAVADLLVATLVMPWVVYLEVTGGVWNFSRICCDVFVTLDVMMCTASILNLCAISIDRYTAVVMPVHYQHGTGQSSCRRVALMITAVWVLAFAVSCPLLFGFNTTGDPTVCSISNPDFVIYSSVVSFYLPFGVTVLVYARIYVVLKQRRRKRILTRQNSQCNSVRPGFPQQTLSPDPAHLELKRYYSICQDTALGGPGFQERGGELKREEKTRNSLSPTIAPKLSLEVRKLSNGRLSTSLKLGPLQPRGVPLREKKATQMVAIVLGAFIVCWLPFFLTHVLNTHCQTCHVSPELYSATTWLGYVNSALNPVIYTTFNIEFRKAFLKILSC
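Agonist-mode cell screen: cells plated at 1500/well and incubated overnight at 37 °C, then exposed to library compounds for 90 min at 37 °C. Detection reagent was added for 30–60 min at room temperature, and luminescence was read.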
DRD3 antagonist: blocks the human D3 dopamine receptor; 2.5% of 360,000 active; D3R cells, DiscoveRx beta-arrestin luminescence, antagonist mode; active compounds read low; max response, negative = inhibition, %; AID 652054; P35462; in the data active = max response below about -50%; inconclusive = no clear call, values can overlap the other calls
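Cells expressing the human receptor were seeded at 1500 cells/well, incubated overnight at 37 degrees C in 5% CO2, then exposed to library compounds with dopamine controls for 90 minutes at 37 degrees C before luminescent detection.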
D1 potentiator: potentiators of human D1 dopamine receptor | 0.036% of 360,000 active | potentiation, % at 10 µM | AID 504651 | HEK293 TREx D1 cells, calcium flux, dopamine EC20 potentiation | P21728; in the data active = potentiation above about 30%
D1 antagonist: blocks dopamine activation of the human D1 receptor; P21728; HEK293 TREx D1 cells, calcium flux, dopamine EC80; active compounds read low; 3.2% of 360,000 active; activity change, negative = inhibition, % at 10 µM; AID 504652; in the data active = activity change below about -30%
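After overnight tetracycline induction at 30 C, force-coupled D1 HEK293 cells took up a no-wash calcium dye at room temperature. Compounds were added and monitored 180 s, and the response to EC80 dopamine was then recorded.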
D1 ag: human D1 receptor agonism | HEK293 T-REx D1 cells, calcium flux, agonist mode | activation, % at 2 µM | 1% of 360,000 active | AID 504660; in the data active = activation above about 30%
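Agonism was scored from calcium flux recorded over 180 s (1 read/s) after pintool compound addition, following a 10-cycle baseline. Cells were inducible force-coupled HEK293 TREx D1, plated overnight at 30 C and loaded with no-wash calcium dye.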
Large screens that a line does not name were inactive. Rows were chosen to be rich in hits. Some 6% of all compounds tested hit in one or more screens of this group.

COc1ccc(NC(=O)C2CCN(c3nc4ccccc4[nH]3)CC2)cc1OC	none (no result: DRD3 antagonist)
Nc1nc(CN2CCN(c3ccccc3)CC2)nc(N2CCCc3ccccc32)n1	DRD3 antagonist inconclusive
CCCCn1c(O)c(N=Nc2ccccn2)c2ccccc21	none
COc1cc(C(=O)Nc2nc3c(s2)Cc2c(Br)ccc(OC)c2-3)cc(OC)c1OC	none (no result: DRD3 antagonist)
Cc1ccc(N(CC(=O)NC2CCCC2)C(=O)CCCC(=O)Nc2ccccn2)cc1C	D1 antagonist -46
Cc1cc(SCC(=O)OCC(=O)NC(C)c2ccccc2)c(C)cc1Br (stereo not drawn)	D1 antagonist -41.3
Cc1ccc(C(=O)N2CCC(C(=O)c3ccc(Cl)cc3)CC2)cc1	D1 antagonist -44.4
CCOC(=O)N1CCN(S(=O)(=O)c2ccc(OC)c(Cl)c2)CC1	D1 antagonist -31
CCC(C(=O)NCCc1c[nH]c2cc(OC)ccc12)c1ccccc1 (stereo not drawn)	D1 antagonist -79.6
Cc1c(Cl)c(-c2n[nH]c(=S)n2-c2ccc(F)cc2)nn1C	DRD3 antagonist -65.9
COc1ccc2[nH]c(=O)c(CN(Cc3ccco3)C(=O)c3ccccc3)cc2c1	DRD3 antagonist -88.5
CCCCOC(=O)C1[C@H]2C(=O)N(Cc3cccs3)C[C@]23C=C[C@H]1O3 (stereo partly drawn)	none
COc1ccc2nc(-c3ccccc3)nc(SCC(=O)NCC3CCCO3)c2c1 (stereo not drawn)	D3 ag 33
Nc1[nH]c(C(=O)c2ccccc2)c(-c2ccncc2)c1C(=O)NCc1ccc(Cl)cc1	none (no result: D1 potentiator, D1 antagonist, D1 ag)
CC(C)CN(c1ccccc1)S(=O)(=O)c1nnc(NC(=O)c2ccco2)s1	DRD3 antagonist -86
COc1ccc(N2CCCC2)c(NC(=O)c2ccc([N+](=O)[O-])o2)c1	D1 antagonist -36
CC(=O)c1cccc(NC(=O)CN2CCN(Cc3ccccc3)CC2)c1	none
O=C(NCC1CC1)c1ccc(-c2cn[nH]c2)c2ccoc12	none (no result: D1 potentiator, D1 antagonist, D1 ag)
NC(=O)[C@@H]1CCCN1Cc1nc(Cc2cccc(C(F)(F)F)c2)no1	none
CCC(CC)C(=O)Nc1ccc2nc(SCC(=O)N3CCOCC3)sc2c1	none (no result: DRD3 antagonist)
COc1cc(C(=O)NNC(=S)NC(=O)c2ccccc2C)cc(OC)c1OC	D1 ag 47.0
O=C(Nc1ccc([N+](=O)[O-])cc1)Nc1ccc([N+](=O)[O-])cc1	none (no result: DRD3 antagonist, D1 potentiator, D1 antagonist, D1 ag)
O=C(O)/C=C/c1ccc(S(=O)(=O)NCc2ccco2)cc1	none
Cc1ccc(S(=O)(=O)N2CCC3(CC2)OCCO3)cc1	D1 antagonist -31.5
O=C(CN1C(=O)C2C3CCC(C3)C2C1=O)OCC(=O)c1cccc([N+](=O)[O-])c1 (stereo not drawn)	D1 antagonist -33.4
CC(C)CN1C(=O)CSCC1(C)C(=O)NC(C)C (stereo not drawn)	none (no result: D1 potentiator, D1 antagonist, D1 ag)
CCCc1c(C(=O)N/N=C(\CC)c2ccccc2)nnn1-c1nonc1N	none (no result: D1 potentiator, D1 antagonist, D1 ag)
COc1ccc(C(=O)CSc2nnc(Cn3cnc4ccccc43)o2)cc1	D1 antagonist -34
Cc1noc(C)c1S(=O)(=O)Nc1cccc(CO)c1	D1 antagonist -31
CCCCCCSc1ccc([C@H]2N[C@@](Cc3ccccc3)(C(=O)OC)[C@H]3C(=O)N(C)C(=O)[C@@H]23)cc1	DRD3 antagonist -51.3
Cc1cccc(N2CCN(c3cc(C)nc4c(-c5ccc(Cl)cc5)c(C)nn34)CC2C)c1 (stereo not drawn)	none (no result: DRD3 antagonist)
Cc1ccc(OCCN2C(=O)c3ccccc3C2=O)c([N+](=O)[O-])c1	DRD3 antagonist -69
CC(C)(C)c1ccc(S(=O)(=O)N2CCC(Oc3ccc(-n4cnnn4)cc3)CC2)cc1	none (no result: DRD3 antagonist)
CN1C(=O)/C(=C/c2cc(C(C)(C)C)c(O)c(C(C)(C)C)c2)NC1=S	DRD3 antagonist -58
Cc1ccc(OC(=O)c2cc(-c3ccccc3)nc3ccc(C)cc23)cc1	none (no result: DRD3 antagonist)
Cn1c2ccccc2c(=O)c2cc(C#Cc3ccc(N)cc3)ccc21	D3 ag 59
O=C(Nc1ccccc1C(=O)O)c1cc(S(=O)(=O)N2CCCCC2)c(Cl)cc1Cl	D3 ag 31
Nc1cccc(C#Cc2ccc3c(=O)c4ccccc4oc3c2)c1	none (no result: D1 antagonist)
OC(CN1CCc2ccccc2C1)c1ccccc1 (stereo not drawn)	none
O=C(COc1ccc([N+](=O)[O-])cc1Cl)NCC1CCCO1 (stereo not drawn)	D1 antagonist -39
Cc1cc(-c2cccs2)c2c(N)c(C(=O)c3ccc4c(c3)OCO4)sc2n1	D1 ag 61
CCOc1ccc(NC(=O)CC2C(=O)N(c3ccc(Cl)cc3)C(=O)N2Cc2cccs2)cc1 (stereo not drawn)	D1 antagonist -73.9 (no result: DRD3 antagonist)
C(#Cc1ccccc1)C[N+]1(CC#Cc2cccc3ccccc23)CCCC1	none
COc1ccc(S(=O)(=O)N2CCC(C(=O)NCc3ccc(C)cc3)CC2)cc1	none
CCN(CC)C(=O)c1[nH]cnc1C(=O)N[C@@H](C)C(=O)OCc1ccccc1	none
CCCCc1ccc(C(=O)Nc2ccc3nc(N4CCN(CC)CC4)cc(C)c3c2)cc1	D1 antagonist -59 (no result: DRD3 antagonist)
CCn1cc(SCC(=O)Nc2cc(C)on2)c2ccccc21	DRD3 antagonist -89
CCN(CC)c1ccc(/C=N/Nc2nc3ccccc3[nH]2)cc1	DRD3 antagonist inconclusive, D1 antagonist -62
CC1C/C(=C/c2cccn2C)C(=O)/C(=C/c2cccn2C)C1 (stereo not drawn)	D1 ag 197.9
NC1=NC(c2cccc(Cl)c2)n2c(nc3ccccc32)N1 (stereo not drawn)	none (no result: DRD3 antagonist)
COCc1cc(C)nc(OCC(=O)N/N=C/c2ccccc2)c1C#N	none
COC(=O)c1ccc(NC(=O)CO/N=C2\CCCc3nonc32)cc1	none
COc1ccc(NC(=O)CN2C(=O)C(c3ccc(C)cc3)=NC23CCCCCC3)cc1Cl	none (no result: DRD3 antagonist)
CCCCNC(=O)COC(=O)c1c2c(nc3ccccc13)/C(=C\c1cccs1)CC2	D3 ag 34 (no result: D1 potentiator, D1 antagonist, D1 ag)
Cc1cc2c(cc1S(=O)(=O)C(C)CC(=O)NC1CCC(C)CC1)OCC(=O)N2 (stereo not drawn)	none (no result: DRD3 antagonist)
Cc1ccc(NC(=O)CSc2nc3n[nH]c(C)c3c(=N)n2-c2ccccc2C)cc1C	none (no result: DRD3 antagonist)
C/C(=N\Nc1nc(-c2ccccn2)nc2ccccc12)c1ccc(F)cc1	none
O=C(Nc1cccc(NC(=O)c2ccccc2Cl)c1)c1ccc([N+](=O)[O-])o1	D1 antagonist -46
NC[C@H]1O[C@H](O[C@H]2[C@H](O)[C@@H](O[C@H]3O[C@H](CO)[C@@H](O)[C@H](N)[C@H]3O)[C@H](N)C[C@@H]2N)[C@H](N)[C@@H](O)[C@@H]1O	none (no result: DRD3 antagonist, D1 potentiator, D1 antagonist, D1 ag)
O=C(C1=C[C@@H](c2ccc(Br)cc2)C[C@@H](OCCCCO)O1)N1CCOCC1	D1 antagonist -70
CCCCCCCCCCCCCCCC(=O)O[C@@H]1CC(C)=C(/C=C/C(C)=C/C=C/C(C)=C/C=C/C=C(C)/C=C/C=C(C)/C=C/C2=C(C)C[C@@H](OC(=O)CCCCCCCCCCCCCCC)CC2(C)C)C(C)(C)C1	none (no result: DRD3 antagonist, D1 potentiator, D1 antagonist, D1 ag)
Cn1nc(C(=O)OCc2ccc(F)cc2)c2ccccc2c1=O	none
CC1CCCCN1CCCNC(=O)c1nn(C)c2c1CSc1ccccc1-2 (stereo not drawn)	DRD3 antagonist inconclusive
CCCCCCCCCCSc1n[nH]c(NC(C)=O)n1	D1 antagonist -40.5
COc1ccc(Cc2ccccc2C(=O)O)cc1	none (no result: D1 potentiator, D1 antagonist, D1 ag)
CCOc1ccc(CCN2C(=S)N([C@@H](Cc3ccc(O)cc3)CN3CCC[C@@H]3CN3C(=S)NC[C@@H]3CC(C)C)C[C@@H]2Cc2ccc(O)cc2)cc1	DRD3 antagonist -80 (no result: D1 potentiator, D1 antagonist, D1 ag)
COc1ccc(CN(C(=O)c2snc(C(N)=O)c2N)C(C(=O)NC2CCCC2)c2ccc(OC)c(OC)c2)cc1 (stereo not drawn)	none
